Data published in PubChem BioAssay (EPA / NIEHS).
Inconclusive results are not listed. Some compounds were tested as several samples or in several runs, with calls that do not always agree. Active and inactive are the calls of the source. The calls were made as follows, unless noted: active = hit-call score of the fitted dose curve at least 0.9, where 1 is the maximum; inconclusive = response in the unintended direction; inactive = score below 0.9.

Tests used:
[1] = molecular target: Estrogen receptor (Homo sapiens) (UniProt P03372); assay: ATG_ERa_TRANS: Attagene TRANS-FACTORIAL HepG2 Assay for human Estrogen Receptor alpha (ERa) (AID 2282970); conditions: HepG2 Attagene TRANS ERa GAL4 reporter, mRNA
Summary of the method: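 Liver-derived HepG2 cells expressing chimeric nuclear receptor-Gal4 proteins from transient transfection were exposed for 24 hours. Gain of reporter mRNA signal versus DMSO, read by capillary electrophoresis of FAM-labelled PCR products, was recorded.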

[2] = molecular target: X-box-binding protein 1 (Homo sapiens) (UniProt P17861); assay: ATG_Xbp1_CIS: Attagene CIS-FACTORIAL HepG2 Assay for human X-box Binding Protein 1 (XBP1) (AID 2282972; active = hit-call score of the fitted dose curve at least 0.9, where 1 is the maximum; inactive = score below 0.9); conditions: HepG2 XBP1 cis-element reporter, Attagene multiplex; actives raise or lower the signal
Summary of the method: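 Changes in reporter transcript abundance, read by RT-PCR and capillary electrophoresis, reflect endogenous transcription factor activity. Transfected HepG2 cells received compound for 24 hours; DMSO defined baseline for bidirectional analysis.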

[3] = ATG_GAL4_TRANS: Attagene TRANS-FACTORIAL HepG2 Assay for GAL4 (Internal Marker) (AID 2282976); conditions: HepG2 Attagene TRANS GAL4 internal marker reporter
Summary of the method: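 First, HepG2 cells were transfected with reporter units under GAL4-UAS control. Next, they were treated with chemical for 24 h. Finally, RNA was reverse-transcribed, PCR-amplified, FAM-labelled and resolved by capillary electrophoresis, with induction scored against DMSO.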

[4] = molecular target: Glucocorticoid receptor (Homo sapiens) (UniProt P04150); assay: ATG_GR_TRANS: Attagene TRANS-FACTORIAL HepG2 Assay for human Glucocorticoid Receptor (GR) (AID 2282978); conditions: HepG2 Attagene TRANS GR reporter, mRNA transcription;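 also: activators score as hits since higher reporter transcript over DMSO is fitted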
Summary of the method: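 HepG2 cells transiently transfected with multiplexed reporter units in which chimeric NR-GAL4 proteins drive GAL4-UAS reporters; 24 h compound exposure. Reporter mRNA measured by RT-PCR, 6-FAM labelling, HpaI digestion and capillary electrophoresis; gain-of-signal fitted versus DMSO.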

[5] = molecular target: Bile acid receptor (Homo sapiens) (UniProt Q96RI1); assay: ATG_FXR_TRANS: Attagene TRANS-FACTORIAL HepG2 Assay for Farnesoid X Receptor (FXR) (AID 2282979); conditions: HepG2 Attagene TRANS FXR-GAL4 reporter transcription;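 also: hits raise reporter mRNA above DMSO so AC50 marks FXR activation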
Summary of the method: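 Transient transfection of HepG2 with multiplexed GAL4-UAS reporter units; exogenous FXR-GAL4 chimera. Dose 24 h → TriZol RNA → oligo(dT) RT → PCR, 6-FAM primer extension, HpaI cut → CE. Gain vs DMSO.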

[6] = molecular target: Oxysterols receptor LXR-alpha (Homo sapiens) (UniProt Q13133); assay: ATG_LXRa_TRANS: Attagene TRANS-FACTORIAL HepG2 Assay for human Liver X Receptor alpha (LXRa) (AID 2282980); conditions: HepG2 Attagene TRANS reporter, LXRa transactivation
Summary of the method: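 Transfect HepG2 with GAL4-UAS multiplex reporter constructs (TRANS format, chimeric receptor-GAL4); treat 24 h; extract RNA, reverse-transcribe, PCR-amplify, FAM-label, HpaI-digest; resolve fragments by capillary electrophoresis. Upward response vs DMSO.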

[7] = molecular target: Estrogen-related receptor gamma (Homo sapiens) (UniProt P62508); assay: ATG_ERRg_TRANS: Attagene TRANS-FACTORIAL HepG2 Assay for human Estrogen-Related Receptor gamma (ERRg) (AID 2282977); conditions: HepG2 Attagene TRANS reporter, ERRg transactivation;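 also: hits increase reporter signal over DMSO so potencies reflect activators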
Summary of the method: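 Induction of reporter transcripts through a chimeric NR-Gal4 protein is quantified in transfected human HepG2 liver cells after 24 h chemical exposure, using RT-PCR with capillary electrophoresis detection and DMSO as baseline.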

[8] = ATG_M_19_TRANS: Attagene TRANS-FACTORIAL HepG2 Assay for M19 Transcription Factor (Internal Marker) (AID 2282974); conditions: HepG2 Attagene TRANS-FACTORIAL M19 internal marker reporter
Summary of the method: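 HepG2 cells transiently transfected with multiple GAL4-UAS reporter transcription units were exposed to chemicals for 24 h. Reporter mRNA was read by RT-PCR, 6-FAM primer extension, HpaI digestion and capillary electrophoresis; gain of signal fitted relative to DMSO.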

[9] = molecular target: Steroid hormone receptor ERR1 (Homo sapiens) (UniProt P11474); assay: ATG_ERRa_TRANS: Attagene TRANS-FACTORIAL HepG2 Assay for human Estrogen-Related Receptor alpha (ERRa) (AID 2282971); conditions: HepG2 Attagene TRANS reporter, ERRa transactivation
Summary of the method: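 Reporter transcript induction was quantified by RT-PCR and capillary electrophoresis of FAM-labelled, HpaI-cut products after 24 h treatment of HepG2 cells carrying transiently transfected GAL4-UAS reporter units and an exogenous ERRa-Gal4 fusion; activity scored as increase over DMSO.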

Measured: AC50

Chain of Steroid hormone receptor ERR1 (Homo sapiens) (P11474 whole entry, looked up, the tested form may be a part): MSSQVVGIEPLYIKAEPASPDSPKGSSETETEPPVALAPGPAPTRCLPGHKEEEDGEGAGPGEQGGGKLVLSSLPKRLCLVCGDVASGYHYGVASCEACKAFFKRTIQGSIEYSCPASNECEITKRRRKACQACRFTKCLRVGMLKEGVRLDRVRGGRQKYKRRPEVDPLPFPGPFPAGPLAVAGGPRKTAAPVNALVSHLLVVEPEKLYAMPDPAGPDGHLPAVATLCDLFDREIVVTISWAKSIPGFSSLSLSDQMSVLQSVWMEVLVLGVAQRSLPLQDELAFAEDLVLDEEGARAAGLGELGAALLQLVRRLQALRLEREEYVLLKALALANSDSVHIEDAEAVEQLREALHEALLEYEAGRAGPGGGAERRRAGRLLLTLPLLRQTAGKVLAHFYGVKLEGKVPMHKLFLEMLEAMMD
Chain of X-box-binding protein 1 (Homo sapiens) (P17861 whole entry, looked up): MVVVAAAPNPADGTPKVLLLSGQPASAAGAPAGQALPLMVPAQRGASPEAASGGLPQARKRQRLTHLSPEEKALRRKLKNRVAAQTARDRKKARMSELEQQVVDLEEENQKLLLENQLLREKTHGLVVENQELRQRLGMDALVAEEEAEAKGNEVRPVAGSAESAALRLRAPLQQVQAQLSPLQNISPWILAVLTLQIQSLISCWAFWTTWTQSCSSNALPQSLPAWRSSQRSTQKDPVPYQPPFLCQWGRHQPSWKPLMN
Chain of Bile acid receptor (Homo sapiens) (Q96RI1 whole entry, looked up, the tested form may be a part): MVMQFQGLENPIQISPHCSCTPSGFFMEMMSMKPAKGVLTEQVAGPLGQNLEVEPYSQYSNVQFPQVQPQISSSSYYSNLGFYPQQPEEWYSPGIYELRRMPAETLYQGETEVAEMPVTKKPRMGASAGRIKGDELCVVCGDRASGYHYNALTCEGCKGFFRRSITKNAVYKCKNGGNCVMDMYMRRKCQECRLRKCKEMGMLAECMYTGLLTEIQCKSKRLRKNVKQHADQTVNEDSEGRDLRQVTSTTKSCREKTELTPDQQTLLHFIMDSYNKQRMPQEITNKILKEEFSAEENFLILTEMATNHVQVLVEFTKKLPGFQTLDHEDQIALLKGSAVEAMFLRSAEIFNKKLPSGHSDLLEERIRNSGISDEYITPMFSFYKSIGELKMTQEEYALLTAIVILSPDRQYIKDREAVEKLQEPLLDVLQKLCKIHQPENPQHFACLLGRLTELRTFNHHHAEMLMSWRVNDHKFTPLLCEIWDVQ
Chain of Estrogen-related receptor gamma (Homo sapiens) (P62508 whole entry, looked up, the tested form may be a part): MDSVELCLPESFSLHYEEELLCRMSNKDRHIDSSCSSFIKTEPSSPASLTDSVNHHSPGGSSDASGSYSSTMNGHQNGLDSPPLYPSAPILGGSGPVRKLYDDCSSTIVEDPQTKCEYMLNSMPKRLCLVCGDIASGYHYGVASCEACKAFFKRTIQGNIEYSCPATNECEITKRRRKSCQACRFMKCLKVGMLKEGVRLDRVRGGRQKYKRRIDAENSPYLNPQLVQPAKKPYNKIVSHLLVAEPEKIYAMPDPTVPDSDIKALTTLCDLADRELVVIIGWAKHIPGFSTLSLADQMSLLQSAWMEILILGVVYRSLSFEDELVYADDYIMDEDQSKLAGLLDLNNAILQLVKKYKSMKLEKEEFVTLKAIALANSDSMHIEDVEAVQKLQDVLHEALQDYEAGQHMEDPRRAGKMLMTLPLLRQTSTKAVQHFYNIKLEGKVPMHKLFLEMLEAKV
Chain of Oxysterols receptor LXR-alpha (Homo sapiens) (Q13133 whole entry, looked up, the tested form may be a part): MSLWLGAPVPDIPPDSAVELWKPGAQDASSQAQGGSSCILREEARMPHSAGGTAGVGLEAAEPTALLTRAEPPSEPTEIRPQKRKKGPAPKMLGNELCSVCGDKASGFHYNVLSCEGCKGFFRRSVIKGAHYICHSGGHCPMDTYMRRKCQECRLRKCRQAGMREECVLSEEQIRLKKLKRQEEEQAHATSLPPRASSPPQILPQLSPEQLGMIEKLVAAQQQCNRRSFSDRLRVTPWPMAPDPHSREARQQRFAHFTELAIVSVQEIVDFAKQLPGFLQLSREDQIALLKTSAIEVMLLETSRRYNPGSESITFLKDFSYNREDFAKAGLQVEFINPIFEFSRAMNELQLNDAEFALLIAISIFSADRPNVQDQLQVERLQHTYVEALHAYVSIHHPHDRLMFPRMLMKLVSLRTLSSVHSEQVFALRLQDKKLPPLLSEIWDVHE
Chain of Estrogen receptor (Homo sapiens) (P03372 whole entry, looked up, the tested form may be a part): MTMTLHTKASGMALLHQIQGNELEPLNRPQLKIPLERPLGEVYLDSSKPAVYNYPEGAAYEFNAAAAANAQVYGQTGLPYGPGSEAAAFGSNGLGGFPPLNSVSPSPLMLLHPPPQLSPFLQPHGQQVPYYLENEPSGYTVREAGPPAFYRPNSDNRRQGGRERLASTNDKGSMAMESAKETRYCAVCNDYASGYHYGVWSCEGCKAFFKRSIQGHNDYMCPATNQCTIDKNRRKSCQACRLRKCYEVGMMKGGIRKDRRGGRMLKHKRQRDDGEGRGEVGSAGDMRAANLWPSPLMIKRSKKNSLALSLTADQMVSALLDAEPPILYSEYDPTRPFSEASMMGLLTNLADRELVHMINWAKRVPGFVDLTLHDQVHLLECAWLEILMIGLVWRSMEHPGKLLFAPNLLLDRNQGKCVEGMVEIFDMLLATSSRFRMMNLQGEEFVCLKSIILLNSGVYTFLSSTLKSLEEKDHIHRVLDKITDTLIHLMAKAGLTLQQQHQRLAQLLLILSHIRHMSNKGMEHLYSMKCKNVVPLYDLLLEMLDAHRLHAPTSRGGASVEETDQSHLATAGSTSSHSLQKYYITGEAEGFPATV
Chain of Glucocorticoid receptor (Homo sapiens) (P04150 whole entry, looked up, the tested form may be a part): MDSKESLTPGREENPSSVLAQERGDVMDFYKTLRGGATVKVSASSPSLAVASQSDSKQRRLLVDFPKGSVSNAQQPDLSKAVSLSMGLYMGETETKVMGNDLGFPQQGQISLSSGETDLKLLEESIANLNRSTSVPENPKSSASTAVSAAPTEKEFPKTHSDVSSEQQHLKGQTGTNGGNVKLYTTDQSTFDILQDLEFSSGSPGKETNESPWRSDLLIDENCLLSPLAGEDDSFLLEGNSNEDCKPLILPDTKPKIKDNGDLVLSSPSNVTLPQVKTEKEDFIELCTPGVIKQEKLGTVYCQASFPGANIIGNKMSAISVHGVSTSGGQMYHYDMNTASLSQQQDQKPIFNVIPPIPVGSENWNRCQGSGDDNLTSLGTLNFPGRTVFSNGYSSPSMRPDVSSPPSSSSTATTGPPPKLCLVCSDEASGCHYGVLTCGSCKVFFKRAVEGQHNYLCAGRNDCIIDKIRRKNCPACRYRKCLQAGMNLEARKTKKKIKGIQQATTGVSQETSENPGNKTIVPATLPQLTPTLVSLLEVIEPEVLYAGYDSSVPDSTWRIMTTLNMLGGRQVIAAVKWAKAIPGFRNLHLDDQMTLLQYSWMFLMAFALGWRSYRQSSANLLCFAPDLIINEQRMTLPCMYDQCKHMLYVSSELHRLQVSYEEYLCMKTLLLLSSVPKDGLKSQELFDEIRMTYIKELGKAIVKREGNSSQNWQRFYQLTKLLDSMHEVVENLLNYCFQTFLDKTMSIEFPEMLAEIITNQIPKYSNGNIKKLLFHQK

CCCCCCCCC1CCC(=O)O1 (stereo not drawn)
not listed: [7] | [8] | [9]
inactive: all other assays above

CCCCCCCCCC=CCC1CC(=O)OC1=O (stereo not drawn)
inactive: [1] | [2]

O=C1c2ccc(O)c(O)c2C(=O)c2c(O)ccc(O)c21
active: [1] 4.53 µM
inactive: [2] | [7] | [5] | [6]

CC(C)(c1ccc(Oc2ccc(N)cc2)cc1)c1ccc(Oc2ccc(N)cc2)cc1
inactive: [1] | [2] | [8] | [3]
active: [6] 3.21 µM

O=C(NCc1ncc(C(F)(F)F)cc1Cl)c1c(Cl)cccc1Cl
inactive: [1] | [2] | [5] | [6]

O=CC(F)(F)C(F)(F)C(F)(F)F
not listed: [7] | [9]
inactive: all other assays above

CCOC(=O)c1nc(C(Cl)(Cl)Cl)n(-c2ccc(Cl)cc2Cl)n1
active: [1] 25.7 µM | [2] 178 µM
inactive: [3] | [5]

CN(Cc1cnc2nc(N)nc(N)c2n1)c1ccc(C(=O)N[C@@H](CCC(=O)O)C(=O)O)cc1
inactive: [1] | [2] | [8] | [3] | [5]

Cc1cc(Cc2cc(C)cc(C(C)(C)C)c2O)c(O)c(C(C)(C)C)c1
active: [2] 25 µM
inactive: [1] | [8] | [5] | [6]

CCOC=O
inactive: [2] | [3] | [7] | [4]
active: [1] 59.7 µM

CCCCC(CC)C(=O)OCCOCCOCCOCCOC(=O)C(CC)CCCC (stereo not drawn)
inactive: [1] | [2] | [8] | [3] | [7]

CN(C)CCOC(c1ccccc1)c1ccccc1
inactive: [1] | [2] | [6]

O=C1Cc2ccccc2N1c1c(Cl)cccc1Cl
active: [1] 4.59 µM
inactive: [2] | [8] | [3] | [4] | [5]

CCCCCCCC(OC)OC
inactive: [1] | [4] | [5]

FC(F)=C(F)C(F)(F)C(F)(F)C(F)(F)C(F)F
not listed: [4] | [6] | [9]
inactive: all other assays above

CCCCc1oc2ccccc2c1C(=O)c1cc(I)c(OCCN(CC)CC)c(I)c1
not listed: [2] | [3] | [9]
inactive: all other assays above

C[C@]12CC[C@@H]3c4ccc(O)cc4CC[C@H]3[C@@H]1CC[C@@H]2OC(=O)CCC1CCCC1
inactive: [2] | [4] | [6]
active: [1] 0.0823 µM

COC1=CC(=O)C[C@@H](C)[C@]12Oc1c(Cl)c(OC)cc(OC)c1C2=O
inactive: [1] | [8] | [5] | [6]

Cc1ccccc1OCC(=O)O
not listed: [3] | [7] | [9]
inactive: all other assays above

CCCCCCCCCCCCOC(=O)c1cc(O)c(O)c(O)c1
inactive: [8] | [4]
active: [1] 11.1 µM | [2] 11.1 µM | [5] 45.1 µM

NCCN
inactive: [1] | [2] | [8] | [3]

CCc1ccccc1O
inactive: [1] | [2] | [8] | [4] | [5]

Oc1ccc(Cc2ccccc2O)cc1
inactive: [8] | [5]
active: [1] 3.65 µM

COC(=O)CC(C(C)=O)C(=O)OC (stereo not drawn)
inactive: [1] | [2] | [8]

CCc1cccc(CC)c1N(COC)C(=O)CS(=O)(=O)O
not listed: [6] | [9]
inactive: all other assays above

COC(=O)C(F)(F)C(F)(F)C(F)(F)F
inactive: [1] | [2] | [8] | [3] | [4]

COc1ccccc1NC(=O)c1cc2ccccc2cc1O
inactive: [1] | [7] | [5] | [6]

O=C(OC(=O)C(F)(F)C(F)(F)F)C(F)(F)C(F)(F)F
not listed: [4] | [7] | [9]
inactive: all other assays above

N=C(N)c1ccc(OCCCCCOc2ccc(C(=N)N)cc2)cc1
active: [1] 23.5 µM | [2] 48.1 µM
inactive: [3]

C=CC(=O)OCC(CO)(COCC(COC(=O)C=C)(COC(=O)C=C)COC(=O)C=C)COC(=O)C=C
inactive: [1] | [4]
active: [2] 2.87 µM

Oc1c(Cl)ccc(Cl)c1Cl
inactive: [1] | [2]

Cc1ccc(S(=O)(=O)O)cc1
inactive: [2] | [3] | [6]

CC1=NN(c2ccccc2)C(=O)C1
inactive: [2] | [8] | [4] | [5]

CN(C)c1ccc(C(=C2C=CC(=[N+](C)C)C=C2)c2ccccc2)cc1
inactive: [3] | [7] | [4] | [5]

Nc1ccn([C@@H]2O[C@H](CO)[C@@H](O)C2O)c(=O)n1 (stereo partly drawn)
not listed: [1] | [6] | [7]
inactive: all other assays above

CCCCCCCCCCCC[N+](C)(C)Cc1ccccc1
inactive: [8] | [6]
active: [8] 168 µM

CC=O
inactive: [8] | [3]

CCCC=O
inactive: [9] | [8] | [3] | [7] | [6]

Brc1ccc(Oc2ccc(Br)cc2Br)cc1
inactive: [9] | [2] | [8] | [5] | [6]
